Where “and” joins values, the source holds several entries; their conditions need not be identical. Equal values may be shown once. Records with an inconclusive call do not appear. Calls of active or inactive are those of the source. Unless noted, calls come from the whole dose curve; as a rule, active = well fitted curve in the direction sought with a large enough effect; inconclusive = small, poorly fitted or top-dose-only effect, or another doubt; inactive = no such curve, though single readings can be large; an effect the other way counts as inactive or inconclusive.
How the values were obtained:
[1] = Cellular Toxicity (caspase-3) N2a (AID 665);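 note: compound exposure lasted 16 h at 37 °C before readout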
Summary of the method: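 Luminescent Caspase-Glo 3/7 readout in N2a mouse neuroblastoma cells after 16 h compound exposure at 37 °C. Signal scaled to DMSO (basal) and 10 uM staurosporine (100%). Concentration-response fitted with Hill equation for AC50.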

[2] = Cellular Toxicity (caspase-3) NIH 3T3 (AID 666);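 note: 0% = DMSO basal and 100% = 100 µM tamoxifen stimulation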
Summary of the method: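 NIH 3T3, 1000 cells/well, 5 hr settle then 16 hr compound at 37°C; Caspase-Glo 3/7, 20 min RT, luminescence. DMSO = basal, 100 uM tamoxifen = 100%. Hill-equation AC50, qHTS.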

[3] = Cellular Toxicity (caspase-3) Renal Proximal Tubule (AID 667); details: renal proximal tubule cells; at 91.7 µM (top of the series) unless noted;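 note: cells exposed to compound for 16 hours at 37 °C before detection; 0% = DMSO basal and 100% = 10 µM staurosporine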
Summary of the method: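 Caspase 3/7 activation measured by luminescent aminoluciferin release in primary rat proximal tubule cells after 16 hr compound exposure at 37 °C. AC50 from Hill-fitted concentration-response, scaled between DMSO and 10 uM staurosporine.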

[4] = target: Cytochrome P450 3A4 (Homo sapiens) (UniProt P08684); test: qHTS Assay for Inhibitors and Substrates of Cytochrome P450 3A4 (AID 884); note: % is set by controls: 0 for no effect and ±100 for the full control effect; nearly all actives have a fitted effect of over 50% in size
Cytochrome P450 3A4 (Homo sapiens), sequence (P08684 whole entry, looked up): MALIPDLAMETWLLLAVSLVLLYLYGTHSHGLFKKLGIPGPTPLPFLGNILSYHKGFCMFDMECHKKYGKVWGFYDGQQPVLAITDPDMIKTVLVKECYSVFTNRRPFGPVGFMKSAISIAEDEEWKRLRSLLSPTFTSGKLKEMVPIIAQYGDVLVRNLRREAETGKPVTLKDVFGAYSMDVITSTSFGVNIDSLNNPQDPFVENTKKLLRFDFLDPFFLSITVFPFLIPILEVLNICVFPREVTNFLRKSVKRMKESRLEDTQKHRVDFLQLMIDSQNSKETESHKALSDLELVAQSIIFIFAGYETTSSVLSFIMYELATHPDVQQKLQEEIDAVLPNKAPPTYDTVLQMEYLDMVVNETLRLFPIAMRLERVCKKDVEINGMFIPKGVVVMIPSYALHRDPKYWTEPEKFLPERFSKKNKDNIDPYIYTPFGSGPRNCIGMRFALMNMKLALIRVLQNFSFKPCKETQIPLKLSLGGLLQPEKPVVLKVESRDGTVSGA
Summary of the method: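 Luminescent readout of luciferin produced by CYP3A4 (20 nM) dealkylation of Luciferin-PPXE, 25 uM (its KM). NADPH-driven reaction ran 60 min at RT after 10 min compound preincubation; data scaled to 57 uM ketoconazole as 100% inhibition.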

[5] = target: Guanine nucleotide-binding protein G(i) subunit alpha-1 (Homo sapiens) (UniProt P63096); test: qHTS Assay for Inhibitors of RGS12 GoLoco Motif Activity (Green Fluorophore) (AID 879);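 note: 0% = labeled peptide with Gαi1 and full inhibition = labeled peptide alone without protein; negative values mean loss of peptide binding seen as reduced polarization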
Guanine nucleotide-binding protein G(i) subunit alpha-1 (Homo sapiens), sequence (P63096 whole entry, looked up): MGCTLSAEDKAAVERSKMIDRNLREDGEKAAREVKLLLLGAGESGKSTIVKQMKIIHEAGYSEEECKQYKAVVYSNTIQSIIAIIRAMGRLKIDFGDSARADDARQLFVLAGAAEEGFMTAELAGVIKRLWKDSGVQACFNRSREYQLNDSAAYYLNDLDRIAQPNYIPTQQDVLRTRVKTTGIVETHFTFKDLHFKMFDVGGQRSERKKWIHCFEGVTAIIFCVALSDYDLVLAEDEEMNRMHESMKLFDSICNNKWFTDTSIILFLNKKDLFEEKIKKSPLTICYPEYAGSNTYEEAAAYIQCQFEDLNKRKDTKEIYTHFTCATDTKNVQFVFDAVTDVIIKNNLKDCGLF
Summary of the method: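 A drop in FITC polarization marked displacement of the FITC-tagged RGS12 GoLoco peptide (10 nM) from Gαi1 (50 nM). Compounds were incubated 10 min at room temperature in Tris pH 7.5 buffer containing 150 mM NaCl, 0.1 mM GDP and 0.05% NP40; unlabeled peptide titration served as control.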

[6] = target: Cytochrome P450 3A4 (Homo sapiens) (UniProt P08684); test: qHTS Assay for Activators of Cytochrome P450 3A4 (AID 885); note: nearly all actives have a fitted effect of over 65% in size
Summary of the method: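 Human CYP3A4 dealkylates Luciferin-PPXE to luciferin, which luciferase detection converts to light. Substrate was at its KM (25uM), buffer 200mM KPO4, reaction 60 min at RT.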

[7] = target: Cytochrome P450 2C9 (Homo sapiens) (UniProt P11712); test: qHTS Assay for Inhibitors and Substrates of Cytochrome P450 2C9 (AID 883); note: % is set by controls: 0 for no effect and ±100 for the full control effect; nearly all actives have a fitted effect of over 60% in size
Cytochrome P450 2C9 (Homo sapiens), sequence (P11712 whole entry, looked up): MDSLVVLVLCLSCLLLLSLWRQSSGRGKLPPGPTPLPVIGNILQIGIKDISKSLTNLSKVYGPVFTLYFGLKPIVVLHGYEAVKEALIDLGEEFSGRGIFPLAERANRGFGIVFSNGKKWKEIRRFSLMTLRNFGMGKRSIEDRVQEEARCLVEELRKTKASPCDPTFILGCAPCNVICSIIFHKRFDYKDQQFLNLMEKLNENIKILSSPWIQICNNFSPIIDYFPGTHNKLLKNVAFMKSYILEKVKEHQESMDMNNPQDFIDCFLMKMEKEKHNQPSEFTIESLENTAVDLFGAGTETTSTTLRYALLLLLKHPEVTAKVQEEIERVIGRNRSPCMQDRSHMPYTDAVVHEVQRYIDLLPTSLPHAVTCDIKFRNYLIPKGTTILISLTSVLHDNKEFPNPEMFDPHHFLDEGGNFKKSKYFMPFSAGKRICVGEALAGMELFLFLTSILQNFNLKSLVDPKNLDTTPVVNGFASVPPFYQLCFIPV
Summary of the method: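 Turnover of Luciferin-H (100uM, KM) by 10nM human CYP2C9 was measured over 60 min at 37C with NADPH regeneration; inhibitors and some substrates reduce luminescence. Data normalized to sulphaphenazole 57uM.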

[8] = target: Cytochrome P450 2D6 (Homo sapiens) (UniProt P10635); test: qHTS Assay for Inhibitors and Substrates of Cytochrome P450 2D6 (AID 891);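 note: luciferin methyl ether substrate demethylated by CYP2D6 with NADPH regeneration; % is set by controls: 0 for no effect and ±100 for the full control effect; nearly all actives have a fitted effect of over 60% in size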
Cytochrome P450 2D6 (Homo sapiens), sequence (P10635 whole entry, looked up): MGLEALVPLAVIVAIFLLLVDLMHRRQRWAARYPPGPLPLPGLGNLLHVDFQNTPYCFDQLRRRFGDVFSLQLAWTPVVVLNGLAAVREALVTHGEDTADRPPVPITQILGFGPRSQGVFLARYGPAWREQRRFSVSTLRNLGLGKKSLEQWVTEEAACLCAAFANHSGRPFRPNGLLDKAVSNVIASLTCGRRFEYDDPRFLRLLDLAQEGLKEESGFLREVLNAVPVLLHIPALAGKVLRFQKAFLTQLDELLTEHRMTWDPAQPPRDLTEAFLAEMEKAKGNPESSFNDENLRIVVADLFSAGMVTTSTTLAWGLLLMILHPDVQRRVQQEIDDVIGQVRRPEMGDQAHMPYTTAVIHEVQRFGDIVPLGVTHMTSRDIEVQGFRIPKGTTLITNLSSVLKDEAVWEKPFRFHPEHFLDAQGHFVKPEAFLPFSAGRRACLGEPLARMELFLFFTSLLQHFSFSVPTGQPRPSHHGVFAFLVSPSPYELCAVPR
Summary of the method: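 Luminescent read-out of luciferin formed by 5 nM human CYP2D6 demethylating 30 uM Luciferin-ME EGE (Km level) over 60 min at room temperature after NADPH regeneration addition. Data normalized to full inhibition by 1.43 uM quinidine.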

[9] = qHTS Assay for Identification of Small Molecule Antagonists for NFkB Signaling Pathway (AID 895; active = well fitted inhibition curve with a large enough effect in the signal ratio, with a control signal flat, not every such curve was filed as active; the % refers to the signal ratio; note: % is set by controls: 0 for no effect and ±100 for the full control effect)
Summary of the method: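 Beta-lactamase reporter read-out (460 and 530 nm emission ratio, 405 nm excitation, 2 hrs substrate loading RT) after 5 hr stimulation with 10 pM TNF alpha in compound-treated NFkB-bla ME-180 cells in low-serum medium.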

[10] = target: Cytochrome P450 2C19 (Homo sapiens) (UniProt P33261); test: qHTS Assay for Inhibitors and Substrates of Cytochrome P450 2C19 (AID 899); note: % is set by controls: 0 for no effect and ±100 for the full control effect; nearly all actives have a fitted effect of over 60% in size
Cytochrome P450 2C19 (Homo sapiens), sequence (P33261 whole entry, looked up): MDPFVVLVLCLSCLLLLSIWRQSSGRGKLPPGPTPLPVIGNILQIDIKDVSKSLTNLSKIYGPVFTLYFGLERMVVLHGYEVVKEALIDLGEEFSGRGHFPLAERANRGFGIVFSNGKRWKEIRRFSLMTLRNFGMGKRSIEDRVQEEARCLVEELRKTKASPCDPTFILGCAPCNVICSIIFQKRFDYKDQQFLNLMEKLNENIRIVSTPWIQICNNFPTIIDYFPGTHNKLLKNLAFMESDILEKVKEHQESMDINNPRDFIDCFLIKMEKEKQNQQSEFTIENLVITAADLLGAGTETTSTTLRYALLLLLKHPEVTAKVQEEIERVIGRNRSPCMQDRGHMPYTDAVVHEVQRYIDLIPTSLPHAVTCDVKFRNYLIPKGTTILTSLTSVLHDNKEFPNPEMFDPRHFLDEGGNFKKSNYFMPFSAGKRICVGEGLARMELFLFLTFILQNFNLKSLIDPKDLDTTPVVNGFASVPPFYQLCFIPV
Summary of the method: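 Reactions contain 5nM enzyme, 10uM Luciferin-H EGE (KM) and 50mM KPO4; compound preincubates 10 min at 37C, NADPH regeneration starts turnover for 60 min. Luminescence after detection reagent gives activity.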

O=C/C=C/c1ccccc1
inactive: outcome [1] | Potency [2] | caspase-3 activation [3] 0.729% and 4.55% | Potency [4]

CN1CCc2cccc(Cl)c2CC1
inactive: Potency [5]

C[C@H](N)CN1CCc2ccc(Br)cc21
inactive: Potency [5]

O=C(O)C(Cl)(Cl)Cl
inactive: outcome [1] | Potency [2] | caspase-3 activation [3] -2.66% and 2.21% | Potency [4]

C=CCN=C=S
inactive: outcome [1] | Potency [2] | caspase-3 activation [3] -1.14% [at 91.7 µM, primary cells freshly taken from rat, solvent-only wells 0%, staurosporine 100%] | outcome [6]

O=C1C=CC(=O)C=C1
inactive: outcome [1] | Potency [2] | caspase-3 activation [3] 4.64% | Potency [5] | Potency [7] | Potency [4] | Potency [8] | Potency [9] | Potency [10]

ClC=C(Cl)Cl
inactive: outcome [1] | Potency [2] | caspase-3 activation [3] -7.81% [at 91.7 µM, primary cells freshly taken from rat, solvent-only wells 0%, staurosporine 100%] | Potency [4]

S=C=S
inactive: outcome [1] | Potency [2] | caspase-3 activation [3] 4.15% [at 91.7 µM, primary cells freshly taken from rat, solvent-only wells 0%, staurosporine 100%] | Potency [4]

ClC(Cl)(Cl)Cl
inactive: outcome [1] | Potency [2] | caspase-3 activation [3] 5.92% and -10.1% | Potency [4]

CC(C)CCON=O
inactive: outcome [1] | Potency [2] | caspase-3 activation [3] -0.158% | Potency [4]

C[C@H]1CC[C@@H]2[C@@H](C)[C@H]3[C@H](C[C@H]4[C@@H]5CC=C6CC(O[C@@H]7O[C@H](CO)[C@H](O)[C@H](O[C@@H]8O[C@H](CO)[C@@H](O)[C@H](O)[C@H]8O)[C@H]7O[C@H]7O[C@@H](C)[C@H](O)[C@@H](O)[C@H]7O)CC[C@]6(C)[C@H]5CC[C@]34C)N2C1 (stereo partly drawn)
inactive: outcome [1] | Potency [2] | caspase-3 activation [3] 5.75% | Potency [4]

— PubChem BioAssay (NCATS)
